Laboratory results taken from PubChem BioAssay.
Active and inactive are the calls of the source.

What was measured:
[1] = test system: PRMT1 (protein arginine N-methyltransferase 1); experiment: small molecules binding arginine methyltransferase PRMT1 – biochemical, small-molecule microarray, 635 nm fluorescence, primary screen (AID 1088); details: higher = more signal;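 further: binding of Prmt1 protein to compounds spotted on small-molecule microarray slides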
[2] = growth effects on S. cerevisiae YJM789 – YJM789 clinical isolate, OD600, 24 h, basal, primary screen (AID 1089); details: higher = more signal, called active from +8 up or from −8 down;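 further: growth of clinical yeast isolate S. cerevisiae YJM 789 seeded 1000 cells per well; test concentration not given here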
[3] = S. pombe growth modifiers, basal conditions – strain 972, OD600, 24 h, no modulator, primary screen (AID 1090);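 further: basal condition with compound alone and no growth modifier present; test concentration not given here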; details: S. pombe 972 growth, higher = more signal, called active from +8 up or from −8 down
[4] = budding yeast growth modifiers under rapamycin – strain BY4716, OD600, 96 h, primary screen (AID 1091); further: test concentration not given here; details: S. cerevisiae BY4716 + rapamycin, higher = more signal, called active from +8 up or from −8 down
[5] = target: Torsin-1A-interacting protein 2 (Homo sapiens) (UniProt Q8NFQ8); experiment: small molecules binding lysate-expressed LULL1 – cell lysate, human LULL1 lysate, 635/667 nm fluorescence, primary screen (AID 1092); details: small-molecule microarray, hLULL1 lysate binding, 635 nm fluorescence; higher = more signal;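 further: probe is lysate of COS7 cells overexpressing human LULL1; score merges per-feature 667 nm fluorescence with signal-to-noise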
[6] = optical density change of DRC41 E. coli – strain DRC41, OD650, 24 h, E. coli filamentation project, primary screen (AID 1093);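 further: MC1000 strain lacking acrAB efflux and sulA so SOS filamentation is blocked; test concentration not given here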; details: E. coli DRC41 growth, higher = more signal, called active from +8 up or from −8 down
[7] = probe aLefty2 binding to arrayed compounds – biochemical, biotinylated probe, 635/667 nm fluorescence, primary screen (AID 1094); details: small-molecule microarray, higher = more signal;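 further: score merges spot fluorescence near 667 nm with spot signal-to-noise ratio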
[8] = test system: Noggin (protein binding on small-molecule microarray); experiment: small molecules binding Noggin protein – biochemical, 635/667 nm fluorescence, primary screen (AID 1095); details: 635 nm fluorescence, higher = more signal;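 further: score merges 667 nm feature fluorescence with signal to noise over triplicate slides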
[9] = target: Neurogenic locus notch homolog protein 3 (Homo sapiens) (UniProt Q9UM47); experiment: small molecules binding NOTCH3 protein – biochemical, 635/667 nm fluorescence, primary screen (AID 1096); details: small-molecule microarray, 635 nm fluorescence, higher = more signal
[10] = probe aEGFR binding to arrayed compounds – biochemical, biotinylated probe, 635/667 nm fluorescence, primary screen (AID 1097); details: small-molecule microarray, higher = more signal;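 further: probe is a biotinylated anti-EGFR antibody binding compounds printed on slides; score combines fluorescence near 667 nm and signal to noise of each spot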
[11] = test system: Plasmodium falciparum Sir2 (PF13_0152, Sir2A); experiment: Plasmodium falciparum Sir2A binding compounds – biochemical, small-molecule microarray, 635 nm fluorescence, primary screen (AID 1098); details: fluorescence 635 nm, higher = more signal;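 further: score merges spot fluorescence intensity with its signal-to-noise ratio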
[12] = probe aDKK1 binding to arrayed compounds – biochemical, biotinylated probe, 635/667 nm fluorescence, primary screen (AID 1099); details: small-molecule microarray, higher = more signal;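 further: score merges 667nm spot fluorescence with signal to noise across triplicate slides; reference of the scale not given here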
[13] = probe aCHRDL2 binding to arrayed compounds – biochemical, biotinylated probe, 635/667 nm fluorescence, primary screen (AID 1100); details: small-molecule microarray, higher = more signal
[14] = change in splice reporter luminescence, either direction, cell-based, HEK293, spliceosome inhibition project, primary screen (AID 1101); details: HEK293 splicing luciferase reporter, 24 h, higher = more signal, called active from +8 up or from −8 down;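 further: HEK293 cells carrying a splicing-competent luciferase reporter gene; test concentration not given here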
[15] = target: Fibroblast growth factor 10 (Homo sapiens) (UniProt O15520); experiment: compounds binding fibroblast growth factor 10 – biochemical, small-molecule microarray, 635 nm fluorescence, primary screen (AID 1102); details: FGF10 binding, fluorescence 635 nm, higher = more signal
[16] = test system: glycogen synthase kinase-3 (GSK3A per assay name; protocol says GSK3B); experiment: compounds binding glycogen synthase kinase-3 – biochemical, small-molecule microarray, 635 nm fluorescence, GSK3A, primary screen (AID 1103); details: fluorescence 635 nm, higher = more signal; further: the record names both GSK3A and GSK3B
[17] = target: Epidermal growth factor receptor (Homo sapiens) (UniProt P00533); experiment: compounds binding epidermal growth factor receptor – biochemical, small-molecule microarray, 635 nm fluorescence, primary screen (AID 1104); details: EGFR binding, higher = more signal;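 further: score merges 667 nm emission intensity with spot signal to noise over triplicate slides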
[18] = target: Follistatin-related protein 3 (Homo sapiens) (UniProt O95633); experiment: compounds binding follistatin-related protein 3 – biochemical, small-molecule microarray, 635 nm fluorescence, primary screen (AID 1105); details: FSTL3 binding, higher = more signal;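 further: score merges emission near 667 nm and signal to noise per printed spot across three slides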
[19] = target: Dickkopf-related protein 1 (Homo sapiens) (UniProt O94907); experiment: small molecules binding DKK1 protein – biochemical, small-molecule microarray, 635 nm fluorescence scan, primary screen (AID 1106); details: higher = more signal;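 further: score merges emission near 667 nm with signal to noise over three replicate slides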
[20] = test system: Inhibin beta A chain (activin A); experiment: small molecules binding activin A – biochemical, small-molecule microarray, 635 nm fluorescence scan, primary screen (AID 1107); details: INHBA, higher = more signal;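 further: mouse activin A protein probed at 4.33 µg/mL on printed slides; score merges bound-protein fluorescence near 667 nm with spot signal-to-noise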

Neurogenic locus notch homolog protein 3 (Homo sapiens), sequence (Q9UM47 whole entry, looked up): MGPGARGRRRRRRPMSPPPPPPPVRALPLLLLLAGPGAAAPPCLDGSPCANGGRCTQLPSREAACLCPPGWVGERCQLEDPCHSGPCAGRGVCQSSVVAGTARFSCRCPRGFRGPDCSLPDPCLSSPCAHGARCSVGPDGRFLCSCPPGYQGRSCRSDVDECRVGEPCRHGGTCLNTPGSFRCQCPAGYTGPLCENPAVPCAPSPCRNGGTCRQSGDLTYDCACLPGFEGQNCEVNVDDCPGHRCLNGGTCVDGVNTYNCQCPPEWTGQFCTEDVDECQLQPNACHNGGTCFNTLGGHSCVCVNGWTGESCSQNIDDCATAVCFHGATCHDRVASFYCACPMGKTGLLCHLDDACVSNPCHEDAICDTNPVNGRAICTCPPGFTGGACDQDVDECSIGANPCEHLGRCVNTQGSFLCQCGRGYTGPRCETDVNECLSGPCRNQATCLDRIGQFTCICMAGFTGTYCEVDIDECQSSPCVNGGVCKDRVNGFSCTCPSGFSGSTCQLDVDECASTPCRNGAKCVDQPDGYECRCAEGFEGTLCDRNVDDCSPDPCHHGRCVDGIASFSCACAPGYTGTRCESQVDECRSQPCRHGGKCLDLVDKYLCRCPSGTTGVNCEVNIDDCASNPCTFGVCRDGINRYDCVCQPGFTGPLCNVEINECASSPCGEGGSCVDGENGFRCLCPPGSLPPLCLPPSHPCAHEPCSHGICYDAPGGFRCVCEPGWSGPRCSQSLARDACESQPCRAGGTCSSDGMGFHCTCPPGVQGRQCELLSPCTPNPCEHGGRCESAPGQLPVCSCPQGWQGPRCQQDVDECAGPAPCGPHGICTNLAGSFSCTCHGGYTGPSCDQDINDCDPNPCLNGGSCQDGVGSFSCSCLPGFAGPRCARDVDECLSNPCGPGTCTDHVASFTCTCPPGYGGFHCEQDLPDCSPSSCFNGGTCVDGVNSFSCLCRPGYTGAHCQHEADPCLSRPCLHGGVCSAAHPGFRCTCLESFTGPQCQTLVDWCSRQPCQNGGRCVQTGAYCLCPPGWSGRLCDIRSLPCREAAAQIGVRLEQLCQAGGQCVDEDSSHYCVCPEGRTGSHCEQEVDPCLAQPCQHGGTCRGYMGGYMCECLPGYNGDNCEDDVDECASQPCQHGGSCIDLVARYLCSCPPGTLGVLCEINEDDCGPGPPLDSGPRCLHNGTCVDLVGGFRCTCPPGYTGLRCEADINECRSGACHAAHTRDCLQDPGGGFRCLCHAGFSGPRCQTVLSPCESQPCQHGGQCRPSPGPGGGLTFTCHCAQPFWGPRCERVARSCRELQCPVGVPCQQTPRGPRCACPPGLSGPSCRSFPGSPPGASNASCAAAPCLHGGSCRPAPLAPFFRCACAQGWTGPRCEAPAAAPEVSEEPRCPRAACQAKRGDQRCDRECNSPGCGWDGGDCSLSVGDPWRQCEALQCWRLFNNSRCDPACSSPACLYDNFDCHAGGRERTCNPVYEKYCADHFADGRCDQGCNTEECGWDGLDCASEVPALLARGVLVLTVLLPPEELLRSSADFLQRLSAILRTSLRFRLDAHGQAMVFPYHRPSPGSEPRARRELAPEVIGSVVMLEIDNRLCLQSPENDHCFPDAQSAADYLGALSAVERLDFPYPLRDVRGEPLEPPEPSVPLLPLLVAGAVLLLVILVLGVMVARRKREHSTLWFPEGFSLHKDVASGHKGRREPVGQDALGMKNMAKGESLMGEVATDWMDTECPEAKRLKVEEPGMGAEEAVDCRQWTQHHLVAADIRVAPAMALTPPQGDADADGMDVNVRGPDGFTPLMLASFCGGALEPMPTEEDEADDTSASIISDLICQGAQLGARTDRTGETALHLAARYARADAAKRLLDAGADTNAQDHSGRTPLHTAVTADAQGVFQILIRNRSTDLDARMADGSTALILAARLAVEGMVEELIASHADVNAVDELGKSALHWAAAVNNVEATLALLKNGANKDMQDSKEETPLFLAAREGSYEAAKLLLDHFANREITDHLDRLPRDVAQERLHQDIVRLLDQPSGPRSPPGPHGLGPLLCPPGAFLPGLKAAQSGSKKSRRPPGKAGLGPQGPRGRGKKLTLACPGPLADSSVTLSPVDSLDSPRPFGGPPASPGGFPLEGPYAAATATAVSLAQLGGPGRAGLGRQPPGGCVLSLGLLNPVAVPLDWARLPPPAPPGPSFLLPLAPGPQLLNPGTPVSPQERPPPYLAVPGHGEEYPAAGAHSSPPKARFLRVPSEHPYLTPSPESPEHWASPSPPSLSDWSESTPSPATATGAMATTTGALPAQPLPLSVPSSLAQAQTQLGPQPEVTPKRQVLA
Torsin-1A-interacting protein 2 (Homo sapiens), sequence (Q8NFQ8 whole entry, looked up): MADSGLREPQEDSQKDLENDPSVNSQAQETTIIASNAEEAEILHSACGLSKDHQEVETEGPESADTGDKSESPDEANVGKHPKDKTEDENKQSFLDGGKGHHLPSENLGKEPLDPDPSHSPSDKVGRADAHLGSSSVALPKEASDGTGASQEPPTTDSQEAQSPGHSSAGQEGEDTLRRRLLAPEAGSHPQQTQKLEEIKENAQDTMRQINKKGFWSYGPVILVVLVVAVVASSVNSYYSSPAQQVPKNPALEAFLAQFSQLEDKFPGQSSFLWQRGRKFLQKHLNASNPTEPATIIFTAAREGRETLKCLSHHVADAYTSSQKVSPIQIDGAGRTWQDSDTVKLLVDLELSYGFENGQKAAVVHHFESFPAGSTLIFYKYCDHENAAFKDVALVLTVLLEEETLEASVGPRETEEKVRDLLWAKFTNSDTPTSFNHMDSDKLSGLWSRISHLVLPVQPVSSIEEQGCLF
Fibroblast growth factor 10 (Homo sapiens), sequence (O15520 whole entry, looked up): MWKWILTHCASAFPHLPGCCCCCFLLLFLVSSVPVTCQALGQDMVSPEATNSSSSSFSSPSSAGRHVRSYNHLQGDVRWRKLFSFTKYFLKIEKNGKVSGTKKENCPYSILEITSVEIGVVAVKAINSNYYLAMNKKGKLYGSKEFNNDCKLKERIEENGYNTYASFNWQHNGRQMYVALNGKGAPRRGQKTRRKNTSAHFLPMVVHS
Follistatin-related protein 3 (Homo sapiens), sequence (O95633 whole entry, looked up): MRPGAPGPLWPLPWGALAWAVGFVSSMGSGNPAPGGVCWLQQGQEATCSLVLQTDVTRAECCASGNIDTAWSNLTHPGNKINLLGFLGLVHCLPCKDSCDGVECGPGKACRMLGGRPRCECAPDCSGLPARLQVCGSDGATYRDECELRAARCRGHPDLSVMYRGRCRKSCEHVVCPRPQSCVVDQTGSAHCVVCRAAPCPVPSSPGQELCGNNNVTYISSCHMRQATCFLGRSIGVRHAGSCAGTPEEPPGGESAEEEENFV
Dickkopf-related protein 1 (Homo sapiens), sequence (O94907 whole entry, looked up): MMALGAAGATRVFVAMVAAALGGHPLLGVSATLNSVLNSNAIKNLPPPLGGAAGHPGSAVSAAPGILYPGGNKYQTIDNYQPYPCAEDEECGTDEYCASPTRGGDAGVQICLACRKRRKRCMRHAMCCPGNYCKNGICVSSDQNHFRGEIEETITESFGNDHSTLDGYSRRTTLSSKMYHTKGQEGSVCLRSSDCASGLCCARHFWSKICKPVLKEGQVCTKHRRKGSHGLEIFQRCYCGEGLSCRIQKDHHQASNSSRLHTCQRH
Epidermal growth factor receptor (Homo sapiens), sequence (P00533 whole entry, looked up): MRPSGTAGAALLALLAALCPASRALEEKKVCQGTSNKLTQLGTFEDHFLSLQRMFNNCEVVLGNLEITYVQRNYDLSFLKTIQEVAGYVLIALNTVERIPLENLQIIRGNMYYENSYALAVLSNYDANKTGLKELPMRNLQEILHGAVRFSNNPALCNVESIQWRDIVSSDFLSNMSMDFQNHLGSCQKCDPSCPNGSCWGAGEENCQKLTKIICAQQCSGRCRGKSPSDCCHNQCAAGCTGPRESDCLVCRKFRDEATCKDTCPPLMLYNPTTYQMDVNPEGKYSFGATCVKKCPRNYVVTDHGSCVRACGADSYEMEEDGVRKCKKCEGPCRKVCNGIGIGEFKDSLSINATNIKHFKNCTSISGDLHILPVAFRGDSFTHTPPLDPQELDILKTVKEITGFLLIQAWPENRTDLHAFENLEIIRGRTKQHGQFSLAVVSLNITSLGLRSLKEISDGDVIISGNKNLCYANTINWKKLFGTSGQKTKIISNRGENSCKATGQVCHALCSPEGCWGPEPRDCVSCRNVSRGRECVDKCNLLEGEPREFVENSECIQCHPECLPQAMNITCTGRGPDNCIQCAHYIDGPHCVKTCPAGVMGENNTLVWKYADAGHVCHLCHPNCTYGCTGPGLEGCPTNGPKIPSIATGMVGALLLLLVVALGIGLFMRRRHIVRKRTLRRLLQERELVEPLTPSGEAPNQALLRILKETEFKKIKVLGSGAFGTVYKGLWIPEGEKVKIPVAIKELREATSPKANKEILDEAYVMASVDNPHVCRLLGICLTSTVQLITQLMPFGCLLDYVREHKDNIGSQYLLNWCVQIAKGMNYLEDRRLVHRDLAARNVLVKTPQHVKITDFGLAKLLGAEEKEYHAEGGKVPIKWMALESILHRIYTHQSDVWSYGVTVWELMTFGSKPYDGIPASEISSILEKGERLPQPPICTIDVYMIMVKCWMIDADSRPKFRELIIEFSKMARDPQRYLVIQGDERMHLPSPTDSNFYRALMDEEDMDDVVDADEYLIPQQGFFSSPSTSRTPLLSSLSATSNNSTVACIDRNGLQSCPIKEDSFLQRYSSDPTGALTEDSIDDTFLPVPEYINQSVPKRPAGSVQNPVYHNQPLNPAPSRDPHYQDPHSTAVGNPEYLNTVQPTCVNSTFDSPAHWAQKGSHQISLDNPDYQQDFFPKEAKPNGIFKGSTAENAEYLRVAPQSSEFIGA

SMILES | composite z-score [1] | z-score [2] | z-score [3] | z-score [4] | composite z-score [5] | z-score [6] | composite z-score [7] | composite z-score [8] | composite z-score [9] | composite z-score [10] | composite z-score [11] | composite z-score [12] | composite z-score [13] | z-score [14] | composite z-score [15] | composite z-score [16] | composite z-score [17] | composite z-score [18] | composite z-score [19] | composite z-score [20]
CCN(CC)c1ccc(N2CC=CC34O[C@@H]5/C=C\CCCOC(=O)C5[C@H]3C(=O)N(CCCCCCO)[C@@H]4C2=O)cc1 (stereo not given in full) | 0.529 | -2.29 (inactive) | -0.737 (inactive) | -0.64 (inactive) | 3.35 | 1.27 (inactive) | -0.162 | -0.885 | -0.122 | -0.197 | 1.96 | -0.202 | 0.733 | -1.13 (inactive) | -0.983 | -0.521 | -1.4 | -0.76 | -1.82 | 0.751
CCOC(=O)C1=CC[C@@H](c2ccc(N(CC)CC)cc2)N(S(=O)(=O)c2ccc(C)cc2)[C@H]1c1ccc([N+](=O)[O-])cc1 | 0.554 | -0.673 (inactive) | 0.0534 (inactive) | 2.76 (inactive) | 2.29 | -0.532 (inactive) | 0.415 | -0.796 | 0.206 | -0.0688 | 0.468 | 0.592 | 1.33 | -1.26 (inactive) | -0.69 | -1.04 | -1.17 | -0.966 | -1.59 | 1.04
C[N+](C)(C)CCCCCCNC(=O)[C@@H]1C[C@@H]2C(=O)NCC(=O)N2[C@@H]1c1cccc(OCCO)c1 | 1.55 | -0.947 (inactive) | 0.0641 (inactive) | -0.683 (inactive) | 2.23 | 1.3 (inactive) | -0.207 | 1.49 | 1.1 | -0.0531 | 1.23 | -0.253 | -0.127 | -2.5 (inactive) | 0.781 | 0.496 | 0.144 | 1.44 | 1.24 | 0.728
O=C1c2ccccc2C(=O)C2CC([C@H]3Oc4ccccc4S(=O)(=O)N4CCC[C@@H]34)=CCC12 (stereo not given in full) | -0.739 | 0.151 (inactive) | -0.717 (inactive) | 0.388 (inactive) | -0.312 | 1.47 (inactive) | -0.116 | 0.162 | -0.42 | -0.124 | -0.41 | -0.158 | -0.119 | -0.279 (inactive) | 0.0804 | 0.301 | 0.153 | -0.26 | 0.187 | 0.771
CC1C=C(CCCO)C=C(C(=O)OCCS(C)(=O)=O)C(C(=O)OCCS(C)(=O)=O)=CN1Cc1cccc(OC(F)(F)F)c1 (stereo not given) | 0.482 | -1.27 (inactive) | -2.49 (inactive) | -0.0014 (inactive) | 3.11 | -0.436 (inactive) | 0.0057 | 0.0266 | 0.379 | -0.0418 | 1.11 | 0.111 | 0.297 | 1.01 (inactive) | 0.243 | 0.621 | -0.235 | 0.113 | -0.385 | 0.829
C=CCOC(=O)[C@@H]1[C@H]2C(=O)O[C@H](c3ccccc3)[C@H](c3ccccc3)N2[C@H](c2ccc(OCCOC(=O)[C@@H]3C[C@@H]4C(=O)N[C@@H](CCCCNC(C)=O)C(=O)N4[C@@H]3c3ccc(O)cc3)cc2)[C@@]12C(=O)Nc1ccc(I)cc12 | 1.54 | 0.0797 (inactive) | 0.994 (inactive) | 2.96 (inactive) | 2.15 | -0.101 (inactive) | -0.0248 | 1.42 | 1.13 | 0.15 | 1.58 | -0.219 | -0.249 | 0.0887 (inactive) | 1.43 | 1.27 | 1.12 | 1.35 | 0.616 | 0.499
Cc1ccc(S[C@]2(C(=O)NCCN3CCOCC3)CC(=O)N(C3Cc4ccccc4C3)[C@@H]2c2ccc(CO)cc2)cc1 | 1.42 | -0.432 (inactive) | -0.291 (inactive) | -0.0611 (inactive) | 2.77 | 0.7 (inactive) | -0.0928 | -1.11 | -0.521 | -0.222 | 1.48 | 0.0662 | 0.64 | -0.0221 (inactive) | -0.644 | -1.2 | -1 | -0.804 | -0.866 | 0.345
CCOC(=O)C1=CC[C@@H](c2cccc(Br)c2)N(S(=O)(=O)c2ccc(C)cc2)[C@H]1c1ccc([N+](=O)[O-])cc1 | 1.53 | -0.412 (inactive) | -5.06 (inactive) | 3.93 (inactive) | 2.96 | -0.3 (inactive) | -0.0615 | 0.496 | 1.15 | 0.254 | 1.47 | 0.448 | -0.0145 | -0.183 (inactive) | 1.2 | 0.356 | 0.877 | 1.32 | 0.82 | 0.784
O=C1C[C@@](C(=O)NCc2ccccc2)(c2ccc([N+](=O)[O-])cc2)[C@@H](c2ccc(CO)cc2I)N1C1CCCCC1 | 1.55 | 1.2 (inactive) | 0.856 (inactive) | 3.33 (inactive) | 2.38 | 1.04 (inactive) | 0.569 | 0.924 | 1.12 | 0.695 | 0.838 | 1.78 | 0.652 | -0.551 (inactive) | 0.7 | 1.16 | 0.768 | 1.33 | 0.876 | 0.654
Cc1ccc(S[C@]2(C(=O)O)CC(=O)N(Cc3ccccc3C(F)(F)F)[C@@H]2c2ccc(CO)cc2)cc1 | 0.667 | 0.517 (inactive) | 0.13 (inactive) | 0.124 (inactive) | 1.87 | 0.301 (inactive) | -0.0732 | -1.06 | -1.34 | -0.225 | -0.809 | -0.0885 | 1.08 | 0.0922 (inactive) | -0.628 | -0.926 | -1.01 | -0.894 | -1.03 | 1
